Experimental findings from article PMC7862700, “An all-to-all approach to the identification of sequence-specific readers for epigenetic DNA modifications on cytosine” are described below.

Experiment in all cases: DAPPL (digital affinity profiling via proximity ligation, sequencing); 10 mM Tris-HCl pH 7.5, 50 mM NaCl, 1 mM DTT, 4% glycerol, room temperature, 30 min; GST-TFs on glutathione beads, 16-mer random dsDNA library, 0.1% formaldehyde crosslink after washing; high values mean tight binding
One assay deals with T1, FLI1 (Homo sapiens, UniProt Q01543 1-452).
T1 sequence: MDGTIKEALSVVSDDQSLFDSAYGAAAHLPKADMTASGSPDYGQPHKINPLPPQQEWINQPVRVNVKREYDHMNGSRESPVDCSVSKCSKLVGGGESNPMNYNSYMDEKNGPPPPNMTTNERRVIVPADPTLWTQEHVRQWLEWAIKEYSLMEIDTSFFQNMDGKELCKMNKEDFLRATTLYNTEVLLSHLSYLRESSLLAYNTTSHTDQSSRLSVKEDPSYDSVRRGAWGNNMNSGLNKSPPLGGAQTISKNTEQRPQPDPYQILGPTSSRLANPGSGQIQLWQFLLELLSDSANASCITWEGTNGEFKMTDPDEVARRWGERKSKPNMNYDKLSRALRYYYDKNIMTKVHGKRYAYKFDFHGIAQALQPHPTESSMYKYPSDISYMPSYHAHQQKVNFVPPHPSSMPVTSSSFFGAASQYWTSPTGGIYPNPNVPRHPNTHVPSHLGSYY
The note with it: protein: recombinant; tags: N-terminal GST; dsDNA, one strand shown. In short, it runs like this:
(§1)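 In yeast, human transcription factors were expressed with a GST fusion, then pulled down on glutathione beads and given DNA barcodes. Pooled with a tag-only sample, they were exposed to 200 nmole of a 16-mer random double-stranded DNA library (Tris/NaCl/DTT/glycerol buffer, room temperature, 30 min), washed, crosslinked with 0.1% formaldehyde, proximity-ligated using BsaI/T4 ligase for 1 h at 37 °C, PCR-amplified and read on an Illumina NextSeq500. Each hexamer's frequency of reads for a factor, divided by the matching frequency for the tag-only sample, gives the binding signal.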

A further assay has as its target T2, ELK1 (Homo sapiens, UniProt P19419 1-428).
T2 sequence: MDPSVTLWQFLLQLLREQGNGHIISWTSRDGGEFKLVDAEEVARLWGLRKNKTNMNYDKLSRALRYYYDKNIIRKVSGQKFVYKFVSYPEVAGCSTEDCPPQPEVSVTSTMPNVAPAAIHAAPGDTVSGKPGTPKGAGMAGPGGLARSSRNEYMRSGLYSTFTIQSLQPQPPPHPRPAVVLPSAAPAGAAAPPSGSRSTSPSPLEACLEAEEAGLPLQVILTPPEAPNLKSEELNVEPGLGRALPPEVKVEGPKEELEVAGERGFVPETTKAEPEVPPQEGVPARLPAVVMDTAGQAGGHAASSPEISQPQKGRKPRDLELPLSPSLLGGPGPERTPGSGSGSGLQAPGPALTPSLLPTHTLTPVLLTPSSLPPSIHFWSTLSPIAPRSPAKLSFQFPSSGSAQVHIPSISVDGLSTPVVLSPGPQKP
The note with it: protein: recombinant; tags: N-terminal GST; dsDNA, one strand shown. In short, it runs like this: as §1

A further assay deals with T3, GABPA (Homo sapiens, UniProt Q06546 1-454).
T3 sequence: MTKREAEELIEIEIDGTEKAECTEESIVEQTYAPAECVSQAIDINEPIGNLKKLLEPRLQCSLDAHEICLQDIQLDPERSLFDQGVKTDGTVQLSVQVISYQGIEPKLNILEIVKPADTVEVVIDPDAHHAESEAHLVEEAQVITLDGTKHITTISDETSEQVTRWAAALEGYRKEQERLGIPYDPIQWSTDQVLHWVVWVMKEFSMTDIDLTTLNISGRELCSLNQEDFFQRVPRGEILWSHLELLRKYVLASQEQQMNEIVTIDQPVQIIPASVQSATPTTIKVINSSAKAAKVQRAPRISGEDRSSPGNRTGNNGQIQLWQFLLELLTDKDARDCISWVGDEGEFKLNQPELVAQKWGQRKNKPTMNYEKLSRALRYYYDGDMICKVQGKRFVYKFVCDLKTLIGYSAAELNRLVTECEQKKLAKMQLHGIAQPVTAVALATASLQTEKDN
The note with it: protein: recombinant; tags: N-terminal GST; dsDNA, one strand shown. In short, it runs like this: as §1

Another assay has as its target T4, ERG (Homo sapiens, UniProt P11308 1-479).
T4 sequence: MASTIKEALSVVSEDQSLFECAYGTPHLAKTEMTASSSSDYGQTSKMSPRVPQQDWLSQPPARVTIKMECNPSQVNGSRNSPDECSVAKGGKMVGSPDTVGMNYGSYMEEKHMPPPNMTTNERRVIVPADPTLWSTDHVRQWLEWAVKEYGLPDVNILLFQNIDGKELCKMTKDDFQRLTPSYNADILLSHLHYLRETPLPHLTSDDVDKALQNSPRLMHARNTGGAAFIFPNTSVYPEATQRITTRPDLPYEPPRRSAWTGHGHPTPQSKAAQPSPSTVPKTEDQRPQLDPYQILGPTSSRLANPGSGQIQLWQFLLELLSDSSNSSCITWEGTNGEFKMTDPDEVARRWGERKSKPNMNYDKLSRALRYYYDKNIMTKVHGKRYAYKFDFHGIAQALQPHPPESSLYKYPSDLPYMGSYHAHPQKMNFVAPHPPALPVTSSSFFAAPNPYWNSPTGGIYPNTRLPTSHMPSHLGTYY
The note with it: protein: recombinant; tags: N-terminal GST; dsDNA, one strand shown. In short, it runs like this:
as §1

The next assay deals with ELF1 (Homo sapiens, UniProt P32519 1-619). As to conditions: protein: recombinant; tags: N-terminal GST; dsDNA, one strand shown. The gist of the method: as §1
Chain of ELF1 (P32519 whole entry): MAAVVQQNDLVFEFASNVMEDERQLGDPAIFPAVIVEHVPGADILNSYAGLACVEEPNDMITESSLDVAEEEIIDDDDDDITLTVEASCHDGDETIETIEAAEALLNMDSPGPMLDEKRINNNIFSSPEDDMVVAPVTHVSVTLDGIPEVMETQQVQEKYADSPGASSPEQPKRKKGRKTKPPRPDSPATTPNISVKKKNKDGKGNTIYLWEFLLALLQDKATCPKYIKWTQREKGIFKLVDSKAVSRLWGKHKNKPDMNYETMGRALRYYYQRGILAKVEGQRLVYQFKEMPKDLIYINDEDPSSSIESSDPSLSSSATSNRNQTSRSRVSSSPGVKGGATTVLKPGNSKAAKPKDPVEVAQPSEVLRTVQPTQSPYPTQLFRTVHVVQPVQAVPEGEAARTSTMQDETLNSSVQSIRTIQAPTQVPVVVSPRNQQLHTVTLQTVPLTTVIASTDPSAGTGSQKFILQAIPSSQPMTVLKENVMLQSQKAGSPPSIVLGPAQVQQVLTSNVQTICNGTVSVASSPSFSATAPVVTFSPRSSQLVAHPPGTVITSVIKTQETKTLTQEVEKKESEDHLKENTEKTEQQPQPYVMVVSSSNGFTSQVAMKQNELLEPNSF
The target of the next assay is T5, EHF (Homo sapiens, UniProt Q9NZC4 1-300).
T5 sequence: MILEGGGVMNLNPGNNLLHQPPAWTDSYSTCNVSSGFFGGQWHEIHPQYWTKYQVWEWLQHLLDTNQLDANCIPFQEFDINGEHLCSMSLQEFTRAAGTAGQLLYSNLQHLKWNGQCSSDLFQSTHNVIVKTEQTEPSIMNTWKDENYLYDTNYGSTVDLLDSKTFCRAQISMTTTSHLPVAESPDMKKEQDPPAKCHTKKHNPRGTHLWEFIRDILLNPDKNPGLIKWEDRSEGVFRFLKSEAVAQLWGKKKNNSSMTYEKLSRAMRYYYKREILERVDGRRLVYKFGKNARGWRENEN
The note with it: protein: recombinant; tags: N-terminal GST; dsDNA, one strand shown. The gist of the method:
as §1

A further assay deals with SPI1 (Homo sapiens, UniProt P17947 1-270). As to conditions: protein: recombinant; tags: N-terminal GST; dsDNA, one strand shown. The gist of the method: as §1
In a further assay the target is SPIB (Homo sapiens, UniProt Q01892 1-262). The note with it: protein: recombinant; tags: N-terminal GST; dsDNA, one strand shown. In short, it runs like this: as §1
Chain of SPIB (Q01892 whole entry): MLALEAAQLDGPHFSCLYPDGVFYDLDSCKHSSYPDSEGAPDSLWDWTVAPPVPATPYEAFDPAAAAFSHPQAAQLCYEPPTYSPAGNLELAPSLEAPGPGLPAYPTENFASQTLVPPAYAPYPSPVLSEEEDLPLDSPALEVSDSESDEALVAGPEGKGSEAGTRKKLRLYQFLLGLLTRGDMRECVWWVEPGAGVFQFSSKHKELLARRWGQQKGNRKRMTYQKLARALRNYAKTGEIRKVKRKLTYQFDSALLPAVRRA
Another assay addresses T6, ELK3 (Homo sapiens, UniProt P41970 1-407).
T6 sequence: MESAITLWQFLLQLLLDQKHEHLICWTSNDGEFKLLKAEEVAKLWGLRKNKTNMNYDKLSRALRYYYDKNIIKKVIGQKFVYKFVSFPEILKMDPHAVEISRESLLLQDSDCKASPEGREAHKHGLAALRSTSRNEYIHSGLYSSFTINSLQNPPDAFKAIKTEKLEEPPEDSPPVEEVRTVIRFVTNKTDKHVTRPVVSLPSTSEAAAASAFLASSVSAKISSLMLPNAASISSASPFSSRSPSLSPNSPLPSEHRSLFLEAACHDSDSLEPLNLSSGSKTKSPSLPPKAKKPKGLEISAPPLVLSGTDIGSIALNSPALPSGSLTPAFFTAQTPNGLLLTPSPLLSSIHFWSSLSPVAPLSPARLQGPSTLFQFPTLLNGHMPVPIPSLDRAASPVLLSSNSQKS
The note with it: protein: recombinant; tags: N-terminal GST; dsDNA, one strand shown. In short, it runs like this: as §1

For another assay, the target named is T7, FEV (Homo sapiens, UniProt Q99581 1-238).
T7 sequence: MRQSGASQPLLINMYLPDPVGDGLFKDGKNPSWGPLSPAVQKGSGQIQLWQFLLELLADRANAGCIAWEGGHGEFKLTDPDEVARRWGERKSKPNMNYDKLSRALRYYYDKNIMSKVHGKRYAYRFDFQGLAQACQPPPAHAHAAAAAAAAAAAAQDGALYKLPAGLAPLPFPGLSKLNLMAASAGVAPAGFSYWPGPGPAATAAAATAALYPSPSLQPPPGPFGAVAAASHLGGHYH
The note with it: protein: recombinant; tags: N-terminal GST; dsDNA, one strand shown. The gist of the method:
as §1

The next assay addresses ETV5 (Homo sapiens, UniProt P41161 1-510). The note with it: protein: recombinant; tags: N-terminal GST; dsDNA, one strand shown. The gist of the method:
as §1

The target of another assay is HSF1 (Homo sapiens, UniProt Q00613 1-529). As to conditions: protein: recombinant; tags: N-terminal GST; chain copies: 3; dsDNA, one strand shown. In short, it runs like this:
as §1

For the next assay, the target named is T8, SPIC (Homo sapiens, UniProt Q8N5J4 1-248).
T8 sequence: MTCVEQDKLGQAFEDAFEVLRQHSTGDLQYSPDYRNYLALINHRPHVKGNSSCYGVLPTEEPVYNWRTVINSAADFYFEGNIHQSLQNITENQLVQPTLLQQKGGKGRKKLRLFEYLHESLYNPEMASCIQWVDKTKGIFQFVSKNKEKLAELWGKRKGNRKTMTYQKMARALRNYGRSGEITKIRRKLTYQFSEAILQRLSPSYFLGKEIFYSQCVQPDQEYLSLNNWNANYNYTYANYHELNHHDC
As to conditions: protein: recombinant; tags: N-terminal GST; dsDNA, one strand shown. The gist of the method:
as §1

For the next assay, the target named is ELF4 (Homo sapiens, UniProt Q99607 1-663). As to conditions: protein: recombinant; tags: N-terminal GST; dsDNA, one strand shown. The gist of the method:
as §1

For another assay, the target named is T9, ELK4 (Homo sapiens, UniProt P28324-2 1-405).
T9 sequence: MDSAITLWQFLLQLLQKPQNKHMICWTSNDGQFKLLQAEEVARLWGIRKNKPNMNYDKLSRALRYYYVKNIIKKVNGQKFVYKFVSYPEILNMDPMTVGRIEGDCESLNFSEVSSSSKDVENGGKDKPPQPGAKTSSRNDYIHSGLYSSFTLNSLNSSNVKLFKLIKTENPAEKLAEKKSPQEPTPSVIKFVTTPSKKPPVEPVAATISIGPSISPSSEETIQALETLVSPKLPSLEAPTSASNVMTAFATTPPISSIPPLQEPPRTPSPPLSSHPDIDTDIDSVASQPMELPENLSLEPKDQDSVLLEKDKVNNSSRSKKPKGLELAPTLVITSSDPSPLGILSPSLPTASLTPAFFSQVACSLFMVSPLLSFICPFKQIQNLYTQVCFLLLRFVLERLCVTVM
The note with it: protein: recombinant; tags: N-terminal GST; dsDNA, one strand shown. The gist of the method: as §1

Another assay addresses T10, ETV2 (Homo sapiens, UniProt O00321 1-342).
T10 sequence: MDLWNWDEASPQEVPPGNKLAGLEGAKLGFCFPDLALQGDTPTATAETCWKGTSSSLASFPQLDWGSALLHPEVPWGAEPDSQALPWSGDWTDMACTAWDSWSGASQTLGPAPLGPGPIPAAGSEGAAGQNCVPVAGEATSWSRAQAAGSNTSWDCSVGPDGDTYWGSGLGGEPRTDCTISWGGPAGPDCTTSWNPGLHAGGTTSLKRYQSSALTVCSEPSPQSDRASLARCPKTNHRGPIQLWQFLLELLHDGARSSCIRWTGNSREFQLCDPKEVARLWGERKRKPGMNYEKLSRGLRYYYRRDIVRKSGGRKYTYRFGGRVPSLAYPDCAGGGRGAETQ
As to conditions: protein: recombinant; tags: N-terminal GST; dsDNA, one strand shown. In short, it runs like this: as §1

A further assay addresses T11, ELF3 (Homo sapiens, UniProt P78545 1-371).
T11 sequence: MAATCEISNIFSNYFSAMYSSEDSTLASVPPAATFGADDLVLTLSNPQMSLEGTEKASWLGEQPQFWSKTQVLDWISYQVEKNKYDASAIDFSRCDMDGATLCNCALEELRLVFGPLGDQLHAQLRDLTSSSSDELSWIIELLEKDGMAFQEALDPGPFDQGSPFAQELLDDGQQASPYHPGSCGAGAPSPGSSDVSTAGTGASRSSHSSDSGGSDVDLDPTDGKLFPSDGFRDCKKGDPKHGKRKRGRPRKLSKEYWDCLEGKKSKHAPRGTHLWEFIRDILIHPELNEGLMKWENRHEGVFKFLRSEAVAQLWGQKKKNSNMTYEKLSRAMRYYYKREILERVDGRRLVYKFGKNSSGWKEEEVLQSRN
The note with it: protein: recombinant; tags: N-terminal GST; dsDNA, one strand shown. The gist of the method: as §1

Another assay deals with CRX (Homo sapiens, UniProt O43186 1-299). The note with it: protein: recombinant; tags: N-terminal GST; dsDNA, one strand shown. In short, it runs like this: as §1
Chain of CRX (O43186 whole entry): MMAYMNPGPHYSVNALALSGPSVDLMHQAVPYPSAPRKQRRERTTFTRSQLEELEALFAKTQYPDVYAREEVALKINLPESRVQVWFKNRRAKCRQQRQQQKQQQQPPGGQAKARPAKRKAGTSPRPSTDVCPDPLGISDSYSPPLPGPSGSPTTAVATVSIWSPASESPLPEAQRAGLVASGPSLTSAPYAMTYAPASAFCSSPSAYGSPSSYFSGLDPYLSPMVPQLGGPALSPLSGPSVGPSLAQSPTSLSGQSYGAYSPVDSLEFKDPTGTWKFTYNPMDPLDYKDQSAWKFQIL
In a further assay the target is ETV1 (Homo sapiens, UniProt P50549 1-477). As to conditions: protein: recombinant; tags: N-terminal GST; dsDNA, one strand shown. In short, it runs like this:
as §1

Chain of HSF1 (Q00613 whole entry): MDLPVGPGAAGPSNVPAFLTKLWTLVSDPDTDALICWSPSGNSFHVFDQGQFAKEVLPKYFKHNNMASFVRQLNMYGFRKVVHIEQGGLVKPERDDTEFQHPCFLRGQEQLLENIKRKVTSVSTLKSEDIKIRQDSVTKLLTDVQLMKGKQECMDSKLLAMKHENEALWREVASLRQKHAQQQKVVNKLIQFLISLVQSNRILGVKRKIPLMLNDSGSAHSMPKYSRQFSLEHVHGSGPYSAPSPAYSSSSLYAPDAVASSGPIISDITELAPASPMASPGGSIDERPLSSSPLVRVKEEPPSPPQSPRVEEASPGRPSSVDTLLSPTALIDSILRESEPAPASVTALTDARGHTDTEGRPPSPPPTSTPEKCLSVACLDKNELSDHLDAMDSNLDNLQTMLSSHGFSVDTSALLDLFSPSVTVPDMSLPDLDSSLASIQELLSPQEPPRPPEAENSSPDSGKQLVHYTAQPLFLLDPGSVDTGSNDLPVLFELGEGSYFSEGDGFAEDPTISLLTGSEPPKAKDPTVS
Chain of ELF4 (Q99607 whole entry): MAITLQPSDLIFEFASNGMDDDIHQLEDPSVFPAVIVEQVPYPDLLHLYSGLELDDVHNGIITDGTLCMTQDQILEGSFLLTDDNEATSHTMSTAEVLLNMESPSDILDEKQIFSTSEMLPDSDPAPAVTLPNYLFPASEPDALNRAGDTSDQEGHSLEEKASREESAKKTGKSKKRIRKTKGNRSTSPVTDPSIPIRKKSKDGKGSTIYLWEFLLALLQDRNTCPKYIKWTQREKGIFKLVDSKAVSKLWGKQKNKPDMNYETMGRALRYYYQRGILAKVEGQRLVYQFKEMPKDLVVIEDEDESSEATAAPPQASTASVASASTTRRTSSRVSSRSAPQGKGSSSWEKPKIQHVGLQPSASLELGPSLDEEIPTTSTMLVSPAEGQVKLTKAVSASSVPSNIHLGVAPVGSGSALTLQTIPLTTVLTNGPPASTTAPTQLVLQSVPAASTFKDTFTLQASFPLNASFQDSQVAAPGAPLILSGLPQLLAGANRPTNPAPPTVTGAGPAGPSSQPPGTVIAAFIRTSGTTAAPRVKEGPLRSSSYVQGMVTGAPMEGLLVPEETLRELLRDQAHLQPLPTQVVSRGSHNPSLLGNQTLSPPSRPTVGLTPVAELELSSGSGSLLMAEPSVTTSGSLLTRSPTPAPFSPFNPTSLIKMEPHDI
Chain of ETV5 (P41161 whole entry): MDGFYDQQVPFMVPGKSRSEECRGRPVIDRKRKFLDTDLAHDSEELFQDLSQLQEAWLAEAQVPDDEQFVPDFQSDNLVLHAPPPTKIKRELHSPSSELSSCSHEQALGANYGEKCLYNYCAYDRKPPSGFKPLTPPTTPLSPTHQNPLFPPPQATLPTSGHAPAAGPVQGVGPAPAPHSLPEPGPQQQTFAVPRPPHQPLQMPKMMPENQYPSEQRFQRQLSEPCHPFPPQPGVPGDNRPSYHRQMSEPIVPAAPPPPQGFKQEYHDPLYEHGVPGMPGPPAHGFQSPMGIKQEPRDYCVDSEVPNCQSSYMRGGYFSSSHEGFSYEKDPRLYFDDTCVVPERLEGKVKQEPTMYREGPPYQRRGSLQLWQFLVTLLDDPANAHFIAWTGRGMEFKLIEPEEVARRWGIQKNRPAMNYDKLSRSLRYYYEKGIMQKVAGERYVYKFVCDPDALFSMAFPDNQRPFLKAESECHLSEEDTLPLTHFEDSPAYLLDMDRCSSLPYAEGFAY
Chain of ETV1 (P50549 whole entry): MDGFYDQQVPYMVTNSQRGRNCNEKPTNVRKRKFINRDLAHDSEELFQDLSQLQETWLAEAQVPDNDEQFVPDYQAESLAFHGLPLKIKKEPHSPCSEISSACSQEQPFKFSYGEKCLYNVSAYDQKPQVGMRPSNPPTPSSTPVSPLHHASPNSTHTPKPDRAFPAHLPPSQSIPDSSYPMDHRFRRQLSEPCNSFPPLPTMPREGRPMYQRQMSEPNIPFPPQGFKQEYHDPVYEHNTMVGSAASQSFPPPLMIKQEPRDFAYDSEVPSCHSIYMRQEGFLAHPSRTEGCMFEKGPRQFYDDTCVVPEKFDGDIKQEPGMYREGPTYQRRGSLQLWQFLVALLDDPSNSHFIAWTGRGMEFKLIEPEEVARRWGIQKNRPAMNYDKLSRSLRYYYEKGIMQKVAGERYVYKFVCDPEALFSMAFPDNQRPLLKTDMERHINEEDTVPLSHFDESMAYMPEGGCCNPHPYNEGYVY

As to TTGCTC, the binding signal with FLI1 is 1.35 fold enrichment (6-mer frequency, TF over GST control); in the assay with ELK1, 1.4 fold enrichment (6-mer frequency, TF over GST control); with GABPA, 1.37 fold enrichment (6-mer frequency, TF over GST control); with ERG it was 1.26 fold enrichment (6-mer frequency, TF over GST control); with ELF1 it was 1.28 fold enrichment (6-mer frequency, TF over GST control); with EHF, 1.3 fold enrichment (6-mer frequency, TF over GST control). Also, the binding signal with SPI1 is 1.3 fold enrichment (6-mer frequency, TF over GST control); with SPIB it was 1.25 fold enrichment (6-mer frequency, TF over GST control); with ELK3, 1.01 fold enrichment (6-mer frequency, TF over GST control); with FEV it was 1.25 fold enrichment (6-mer frequency, TF over GST control); with ETV5 it was 1.41 fold enrichment (6-mer frequency, TF over GST control); in the assay with HSF1, 1.3 fold enrichment (6-mer frequency, TF over GST control). Further, the binding signal was 1.34 fold enrichment (6-mer frequency, TF over GST control) in the assay with SPIC; 1.24 fold enrichment (6-mer frequency, TF over GST control) in the assay with ELF4; 1.16 fold enrichment (6-mer frequency, TF over GST control) with ELK4; 1.4 fold enrichment (6-mer frequency, TF over GST control) with ETV2; 1.29 fold enrichment (6-mer frequency, TF over GST control) with ELF3; 1.17 fold enrichment (6-mer frequency, TF over GST control) with CRX. Also, the binding signal with ETV1 is 1.21 fold enrichment (6-mer frequency, TF over GST control).
